Results: PubChem BioAssay AID1159580 (chemical genetic matrix, 2015)
Screen size: about 5,500 compounds; about 2,000 (36%) were called active. About 18% were inconclusive and are not listed. Cut-off read from the data, not from the text of the source: active = normalized growth mostly below about 0.91 (no sharp cut-off); inconclusive = no clear call, values can overlap the other calls; inactive = mostly above about 0.92. Some of the results follow.

Experiment: chemical genetic growth profiling, strain panel (AID 1159580);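 note: tested at 20 µM; growth read once vehicle control cultures reached saturation at 30 °C; 1 = growth at the plate median or of vehicle wells; lower values mean less growth of the strain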
Details: growth OD

Measured: normalized growth

CC(=O)O.CC(=O)O.[Cd]
inactive: S. cerevisiae deletion strains, locus YOL012C, strain htz1 0.261 | S. cerevisiae deletion strains, locus YOR290C, strain snf2, active compounds read low 0.927 | S. cerevisiae deletion strains, locus YPL106C, strain sse1, active compounds read low 1.01
active: S. cerevisiae deletion strains, locus YJR043C, strain POL32, active compounds read low 0.298 | S. cerevisiae deletion strains, locus YJR075W, strain HOC1, active compounds read low 0.202 | S. cerevisiae deletion strains, locus YKL009W, strain mrt4, active compounds read low 0.639 | S. cerevisiae deletion strains, locus YKL068W, active compounds read low 0.651 | S. cerevisiae deletion strains, locus YKL085W, strain MDH1 (second series), active compounds read low 0.372 | S. cerevisiae deletion strains, locus YKL085W, strain MDH1, active compounds read low 0.372 | S. cerevisiae deletion strains, locus YKL160W, strain elf1, active compounds read low 0.533 | S. cerevisiae deletion strains, locus YKL190W, strain CNB1, active compounds read low 0.125 | S. cerevisiae deletion strains, locus YKR001C, strain vps1, active compounds read low 0.12 | S. cerevisiae deletion strains, locus YKR026C, strain gcn3, active compounds read low 0.82 | S. cerevisiae deletion strains, locus YKR091W, strain srl3, active compounds read low 0.793 | S. cerevisiae deletion strains, locus YLL001W, strain dnm1, active compounds read low 0.68 | S. cerevisiae deletion strains, locus YLL026W, active compounds read low 0.603 | S. cerevisiae deletion strains, locus YLL041C, strain sdh2, active compounds read low 0.785 | S. cerevisiae deletion strains, locus YLR027C, strain aat2, active compounds read low 0.664 | S. cerevisiae deletion strains, locus YLR039C, strain RIC1, active compounds read low 0.166 | S. cerevisiae deletion strains, locus YLR058C, strain SHM2, active compounds read low 0.154 | S. cerevisiae deletion strains, locus YLR102C, strain apc9, active compounds read low 0.464 | S. cerevisiae deletion strains, locus YLR221C, strain rsa3, active compounds read low 0.669 | S. cerevisiae deletion strains, locus YLR258W, strain gsy2, active compounds read low 0.698 | S. cerevisiae deletion strains, locus YLR262C, strain YPT6 (second series), active compounds read low 0.403 | S. cerevisiae deletion strains, locus YLR262C, strain YPT6, active compounds read low 0.133 | S. cerevisiae deletion strains, locus YLR268W, strain sec22, active compounds read low 0.158 | S. cerevisiae deletion strains, locus YLR320W, strain mms22, active compounds read low 0.696 | S. cerevisiae deletion strains, locus YLR330W, strain CHS5, active compounds read low 0.811 | S. cerevisiae deletion strains, locus YLR342W, strain FKS1 (second series), active compounds read low 0.311 | S. cerevisiae deletion strains, locus YLR342W, strain FKS1, active compounds read low 0.862 | S. cerevisiae deletion strains, locus YLR357W, strain rsc2, active compounds read low 0.522 | S. cerevisiae deletion strains, locus YLR370C, strain arc18, active compounds read low 0.313 | S. cerevisiae deletion strains, locus YLR371W, strain rom2, active compounds read low 0.188 | S. cerevisiae deletion strains, locus YLR384C, strain iki3, active compounds read low 0.804 | S. cerevisiae deletion strains, locus YLR418C, strain cdc73, active compounds read low 0.175 | S. cerevisiae deletion strains, locus YML016C, strain PPZ1, active compounds read low 0.224 | S. cerevisiae deletion strains, locus YML032C, strain rad52, active compounds read low 0.313 | S. cerevisiae deletion strains, locus YML120C, strain ndi1, active compounds read low 0.695 | S. cerevisiae deletion strains, locus YML124C, strain tub3, active compounds read low 0.304 | S. cerevisiae deletion strains, locus YMR058W, strain fet3, active compounds read low 0.0708 | S. cerevisiae deletion strains, locus YMR078C, strain ctf18, active compounds read low 0.462 | S. cerevisiae deletion strains, locus YMR125W, strain sto1, active compounds read low 0.87 | S. cerevisiae deletion strains, locus YMR129W, active compounds read low 0.802 | S. cerevisiae deletion strains, locus YMR205C, strain PFK2, active compounds read low 0.675 | S. cerevisiae deletion strains, locus YMR223W, strain ubp8, active compounds read low 0.271 | S. cerevisiae deletion strains, locus YMR231W, strain pep5, active compounds read low 0.179 | S. cerevisiae deletion strains, locus YMR263W, strain SAP30, active compounds read low 0.221 | S. cerevisiae deletion strains, locus YMR307W, strain GAS1, active compounds read low 0.172 | S. cerevisiae deletion strains, locus YNL067W, strain RPL9B, active compounds read low 0.289 | S. cerevisiae deletion strains, locus YNL071W, strain lat1, active compounds read low 0.757 | S. cerevisiae deletion strains, locus YNL128W, strain TEP1, active compounds read low 0.234 | S. cerevisiae deletion strains, locus YNL153C, strain GIM3, active compounds read low 0.468 | S. cerevisiae deletion strains, locus YNL209W, strain ssb2, active compounds read low 0.583 | S. cerevisiae deletion strains, locus YNL233W, strain BNI4, active compounds read low 0.394 | S. cerevisiae deletion strains, locus YNL248C, strain rpa49, active compounds read low 0.765 | S. cerevisiae deletion strains, locus YNL250W, strain rad50, active compounds read low 0.269 | S. cerevisiae deletion strains, locus YNL271C, strain bni1, active compounds read low 0.3 | S. cerevisiae deletion strains, locus YNL298W, strain CLA4, active compounds read low 0.345 | S. cerevisiae deletion strains, locus YNL307C, strain MCK1, active compounds read low 0.124 | S. cerevisiae deletion strains, locus YNL322C, strain KRE1 (second series), active compounds read low 0.547 | S. cerevisiae deletion strains, locus YNL322C, strain KRE1, active compounds read low 0.139 | S. cerevisiae deletion strains, locus YNR049C, strain mso1, active compounds read low 0.819 | S. cerevisiae deletion strains, locus YNR052C, strain pop2, active compounds read low 0.164 | S. cerevisiae deletion strains, locus YOL006C, strain TOP1, active compounds read low 0.153 | S. cerevisiae deletion strains, locus YOL147C, strain pex11, active compounds read low 0.32 | S. cerevisiae deletion strains, locus YOR001W, strain rrp6, active compounds read low 0.752 | S. cerevisiae deletion strains, locus YOR061W, strain CKA2, active compounds read low 0.269 | S. cerevisiae deletion strains, locus YOR069W, strain VPS5, active compounds read low 0.222 | S. cerevisiae deletion strains, locus YOR070C, strain gyp1, active compounds read low 0.669 | S. cerevisiae deletion strains, locus YOR080W, strain dia2, active compounds read low 0.851 | S. cerevisiae deletion strains, locus YOR083W, strain WHI5, active compounds read low 0.59 | S. cerevisiae deletion strains, locus YOR106W, strain vam3, active compounds read low 0.408 | S. cerevisiae deletion strains, locus YOR136W, strain idh2, active compounds read low 0.263 | S. cerevisiae deletion strains, locus YOR144C, strain elg1, active compounds read low 0.461 | S. cerevisiae deletion strains, locus YOR184W, strain ser1, active compounds read low 0.25 | S. cerevisiae deletion strains, locus YOR265W, strain rbl2, active compounds read low 0.769 | S. cerevisiae deletion strains, locus YOR270C, strain vph1, active compounds read low 0.405 | S. cerevisiae deletion strains, locus YOR316C, strain cot1, active compounds read low 0.356 | S. cerevisiae deletion strains, locus YPL051W, strain arl3, active compounds read low 0.207 | S. cerevisiae deletion strains, locus YPL055C, strain LGE1, active compounds read low 0.169 | S. cerevisiae deletion strains, locus YPL078C, strain atp4, active compounds read low 0.707 | S. cerevisiae deletion strains, locus YPL240C, strain hsp82, active compounds read low 0.731 | S. cerevisiae deletion strains, locus YPL241C, strain CIN2, active compounds read low 0.271 | S. cerevisiae deletion strains, locus YPR119W, strain clb2, active compounds read low 0.433 | S. cerevisiae deletion strains, locus YPR141C, strain kar3, active compounds read low 0.418 | S. cerevisiae deletion strains, locus YPR163C, strain tif3, active compounds read low 0.441 | S. cerevisiae deletion strains, locus YPR167C, strain met16, active compounds read low 0.387 | S. cerevisiae deletion strains, strain wtn01, active compounds read low 0.254 | S. cerevisiae strains, strain wild type, active compounds read low 0.13
